From PubChem BioAssay (NCATS)
Unmarked numbers belong to inactive results. Inconclusive results are not listed. Where a call stands in place of a potency, no number is given. Active and inactive are the calls of the source. Unless noted, calls come from the whole dose curve; as a rule, active = well fitted curve in the direction sought with a large enough effect; inconclusive = small, poorly fitted or top-dose-only effect, or another doubt; inactive = no such curve, though single readings can be large; an effect the other way counts as inactive or inconclusive.

Columns and labels:
[1] = target: Calcium and integrin-binding protein 1 (Homo sapiens) (UniProt Q99828); experiment: Primary qHTS for Identification of Calcium Integrin Binding Protein 1 (CIB1) Competitor (AID 1508620);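 note: GST tagged CIB1 binding a fluorescein labelled alphaIIb integrin peptide tracer; top concentration of the series differs between compounds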
In short: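 CIB1-GST (1 uM final) and compound incubated 15 min at room temperature before adding FITC-alphaIIb peptide tracer (100 nM final). Competition for binding read by fluorescence polarization (ex 480, em 540) after another 15 min at room temperature.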

[2] = A High-Content qHTS Against Drug Library for the Identification of Small Molecules that Inhibit DYT1 Early Onset Primary Dystonia-Associated Cell Pathology (AID 1645839; calls by dose curve; note: series mostly up to about 46 µM)
In short: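 High-content imaging quantified EGFP-TorsinA mislocalization in HEK293-derived cells inducibly expressing DYT1 mutant torsinA, after 48 h exposure to compound given together with tetracycline induction. Cell count served as a toxicity channel alongside %pathology.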

[3] = target: Cytochrome P450 2D6 (Homo sapiens) (UniProt P10635); experiment: Cytochrome P450 family 2 subfamily D member 6 (CYP2D6) small molecule antagonists: luciferase biochemical (cell-free) qHTS assay (AID 1645840; active = well fitted curve in the direction sought with a large enough effect in the repeat runs; an effect the other way counts as inactive or inconclusive; note: series mostly up to about 57 µM; nearly all actives have a fitted effect of over 55% in size)
In short: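 P450-Glo CYP2D6 system: proluciferin substrate converted by enzyme to luciferin, read by luminescence proportional to activity. Enzyme-substrate mix with compound 10 min at room temperature, then NADPH regeneration 1 h before detection reagent.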

[4] = target: Cytochrome P450 3A4 (Homo sapiens) (UniProt P08684); experiment: Cytochrome P450 family 3 subfamily A member 4 (CYP3A4) small molecule antagonists: luciferase qHTS assay (AID 1645841; active = well fitted curve in the direction sought with a large enough effect in the repeat runs; an effect the other way counts as inactive or inconclusive; note: nearly all actives have a fitted effect of over 45% in size)
In short: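 Luminescent CYP3A4 activity readout: compounds plus enzyme-substrate mix 10 min at room temperature, reaction started with NADPH regenerating system for 1 h, stopped with detection reagent, read after 20 min. Ketoconazole served as control.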

[5] = Primary qHTS for inhibitors of nuclear receptor binding SET domain protein 2 (NSD2) in an RCH-ACV wild type WT cells (2C) (AID 1645877); note: nearly all actives have a fitted effect of over 70% in size; note: potency is the fitted concentration of half-maximal effect
[6] = Cell Viability qHTS for small molecule stabilizers of the endoplasmic reticulum resident proteome (AID 1508629); conditions: cell viability counter-screen, 100 nM thapsigargin for final 4 h;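 note: human SH-SY5Y neuroblastoma cells carrying the GLuc-SERCaMP reporter; compound exposure about 46 h in total before the viability read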
[7] = target: Rap guanine nucleotide exchange factor 3 (Homo sapiens) (UniProt O95398); experiment: Confirmatory qHTS for antagonist of cAMP-regulated guanine nucleotide exchange factor 3 (EPAC1) (AID 1645880); note: nearly all actives have a fitted effect of over 55% in size; note: potency is the fitted concentration of half-maximal effect
In short: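 Released BODIPY-GDP fluoresces less than Rap1-bound BODIPY-GDP; the signal is followed at 480/540 nm at 5-min intervals over 30 min, after 5 min at room temperature. Reactions contain 100 nM EPAC1, 250 nM RAP1B-BODIPY-GDP and 50 uM GDP; results are normalized to ATA and DMSO.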

[8] = target: Rap guanine nucleotide exchange factor 4 (Homo sapiens) (UniProt Q8WZA2); experiment: Confirmatory qHTS for agonist of cAMP-regulated guanine nucleotide exchange factor 4 (EPAC2) (AID 1645884);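 note: nucleotide exchange releases bodipy-GDP from Rap1 and this lowers its fluorescence; nearly all actives have a fitted effect of over 65% in size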
[9] = target: Single-stranded DNA cytosine deaminase (Homo sapiens) (UniProt Q9GZX7); experiment: Validation qHTS assay for inhibitors of Activation Induced Cytidine Deaminase (AID): AID signal (AID 1347429); note: potency is the fitted concentration of half-maximal effect
In short: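 AID+UDG coupled FRET deamination; cpds up to 114 uM final; DJC20/DJC23 substrate, 4 hr RT; NaOH stop, 30 min RT; read Ex 540/Em 590.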

[10] = Primary qHTS for inhibitors of La Crosse Virus (LACV) - induced cell death in SH-SY5Y cells (AID 1508616); note: potency is the fitted concentration of half-maximal effect
In short: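 Cytopathicity rescue screen: compounds pinned onto SH-SY5Y cells, which are then infected with LACV (MOI 0.01) and held 6 days at 37C. Percent activity is scaled between infected DMSO control and uninfected DMSO control.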

[11] = Primary qHTS for small molecule stabilizers of the endoplasmic reticulum resident proteome: Secreted ER Calcium Modulated Protein (SERCaMP) assay (AID 1508630)
In short: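 The SH-SY5Y reporter protocol was run at 3 concentrations up to 38.3 uM (primary) or 11 concentrations (follow-up): 16 h compound, 100 nM thapsigargin for 4 h, then extracellular luciferase luminescence.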

[12] = target: Calcium and integrin-binding protein 1 (Homo sapiens) (UniProt Q99828); experiment: Validation qHTS for Identification of Calcium Integrin Binding protein 1 (CIB1) Competitor (AID 1508618)
In short: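 CIB1-GST (1 uM final) in 5 mM HEPES pH 7.4, 125 mM NaCl, 5 mM CaCl2, 0.01% Tween20 was preincubated 15 min at room temperature with compound (up to 114 uM), then FITC-alphaIIb peptide (100 nM) added for 15 min; fluorescence polarization read.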

[13] = target: Papain (Carica papaya) (UniProt P00784); experiment: Primary qHTS assay for inhibitors of the protease papain (AID 1645873);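 note: papain turnover of Z-FR-AMC read as the AMC fluorescence gain over 10 min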; note: potency is the fitted concentration of half-maximal effect
[14] = Primary qHTS for inhibitors of nuclear receptor binding SET domain protein 2 (NSD2) in an isogenic RCH-ACV NSD2 p.E1099K mutant (9B) (AID 1645876); note: nearly all actives have a fitted effect of over 70% in size; note: potency is the fitted concentration of half-maximal effect
[15] = Confirmatory qHTS for small molecule stabilizers of the endoplasmic reticulum resident proteome: Secreted ER Calcium Modulated Protein (SERCaMP) assay (AID 1508628); note: nearly all actives have a fitted effect of over 40% in size; note: potency is the fitted concentration of half-maximal effect
In short: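 GLuc-SERCaMP-expressing SH-SY5Y cells, pretreated 16 h with compound, are challenged with thapsigargin to empty ER calcium stores; after 4 h, coelenterazine is added directly to the medium and luminescence is imaged.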

[16] = target: N-terminal Xaa-Pro-Lys N-methyltransferase 1 (Homo sapiens) (UniProt Q9BV86); experiment: Confirmatory qHTS for Inhibitors of N-terminal methyltransferase 1 (NTMT1): MTaseGlo Assay (AID 1645874); conditions: NTMT1 enzyme, MTase-Glo SAH luminescence; note: potency is the fitted concentration of half-maximal effect; nearly all actives have a fitted effect of over 65% in size
In short: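 SPKRIA peptide at 1 uM was methylated by 125 nM NTMT1 using 100 uM SAM over 30 min at room temperature, following a 15 min compound preincubation. Product SAH was detected luminescently.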

[17] = target: Rap guanine nucleotide exchange factor 3 (Homo sapiens) (UniProt O95398); experiment: Confirmatory qHTS for agonist of cAMP-regulated guanine nucleotide exchange factor 3 (EPAC1) (AID 1645881);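 note: EPAC1 catalysed release of BODIPY-GDP from Rap1B seen as fluorescence loss; nearly all actives have a fitted effect of over 75% in size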

Chain of Rap guanine nucleotide exchange factor 4 (Homo sapiens) (Q8WZA2 whole entry, looked up): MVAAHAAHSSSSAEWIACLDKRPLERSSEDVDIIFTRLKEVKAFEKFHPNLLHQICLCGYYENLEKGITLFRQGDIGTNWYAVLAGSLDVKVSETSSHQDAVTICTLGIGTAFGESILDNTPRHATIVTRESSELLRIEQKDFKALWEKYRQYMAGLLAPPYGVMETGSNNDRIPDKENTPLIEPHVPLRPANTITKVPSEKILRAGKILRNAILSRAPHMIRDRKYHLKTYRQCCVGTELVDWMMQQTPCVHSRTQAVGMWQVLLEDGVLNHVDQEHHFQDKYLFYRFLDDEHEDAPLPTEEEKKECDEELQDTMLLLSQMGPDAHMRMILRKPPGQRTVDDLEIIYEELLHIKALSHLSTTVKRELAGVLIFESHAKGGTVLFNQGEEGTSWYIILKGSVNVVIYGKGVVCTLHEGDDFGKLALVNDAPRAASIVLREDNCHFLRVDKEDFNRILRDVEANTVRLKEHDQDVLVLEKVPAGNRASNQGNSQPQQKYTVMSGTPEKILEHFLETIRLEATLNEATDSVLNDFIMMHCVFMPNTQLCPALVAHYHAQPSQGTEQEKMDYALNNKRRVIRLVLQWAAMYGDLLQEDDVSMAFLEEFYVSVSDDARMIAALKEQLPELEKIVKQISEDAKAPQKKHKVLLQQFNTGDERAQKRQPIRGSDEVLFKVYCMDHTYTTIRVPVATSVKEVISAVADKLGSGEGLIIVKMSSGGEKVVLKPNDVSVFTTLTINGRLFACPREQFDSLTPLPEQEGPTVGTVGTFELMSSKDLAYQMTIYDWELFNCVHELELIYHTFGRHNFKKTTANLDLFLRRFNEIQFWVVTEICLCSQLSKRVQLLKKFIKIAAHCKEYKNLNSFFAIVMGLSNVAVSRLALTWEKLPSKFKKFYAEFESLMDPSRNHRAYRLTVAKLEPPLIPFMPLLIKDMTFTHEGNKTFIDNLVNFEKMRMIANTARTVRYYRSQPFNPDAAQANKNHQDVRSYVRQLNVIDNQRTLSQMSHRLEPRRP
Chain of Calcium and integrin-binding protein 1 (Homo sapiens) (Q99828 whole entry, looked up): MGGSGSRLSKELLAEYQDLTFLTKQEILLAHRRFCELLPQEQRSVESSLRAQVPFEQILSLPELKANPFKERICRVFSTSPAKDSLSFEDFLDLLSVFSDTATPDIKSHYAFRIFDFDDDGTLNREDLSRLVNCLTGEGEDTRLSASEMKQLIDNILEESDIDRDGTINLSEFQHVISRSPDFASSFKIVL
Chain of Papain (Carica papaya) (P00784 whole entry, looked up, the tested form may be a part): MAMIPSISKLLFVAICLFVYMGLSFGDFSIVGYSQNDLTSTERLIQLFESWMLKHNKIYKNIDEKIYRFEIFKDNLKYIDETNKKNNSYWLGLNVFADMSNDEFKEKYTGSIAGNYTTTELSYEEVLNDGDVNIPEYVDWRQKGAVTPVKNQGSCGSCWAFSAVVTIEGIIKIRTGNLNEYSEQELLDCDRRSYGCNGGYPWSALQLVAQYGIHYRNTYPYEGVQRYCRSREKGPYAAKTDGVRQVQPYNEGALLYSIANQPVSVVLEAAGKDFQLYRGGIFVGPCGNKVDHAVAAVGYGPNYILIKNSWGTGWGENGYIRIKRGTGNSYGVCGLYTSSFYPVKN
Chain of Single-stranded DNA cytosine deaminase (Homo sapiens) (Q9GZX7 whole entry, looked up): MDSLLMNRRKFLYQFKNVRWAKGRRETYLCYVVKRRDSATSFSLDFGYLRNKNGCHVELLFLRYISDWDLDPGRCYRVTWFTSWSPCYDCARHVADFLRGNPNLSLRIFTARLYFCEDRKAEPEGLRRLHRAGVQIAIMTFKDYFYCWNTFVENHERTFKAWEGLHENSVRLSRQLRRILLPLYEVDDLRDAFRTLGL
Chain of Rap guanine nucleotide exchange factor 3 (Homo sapiens) (O95398 whole entry, looked up): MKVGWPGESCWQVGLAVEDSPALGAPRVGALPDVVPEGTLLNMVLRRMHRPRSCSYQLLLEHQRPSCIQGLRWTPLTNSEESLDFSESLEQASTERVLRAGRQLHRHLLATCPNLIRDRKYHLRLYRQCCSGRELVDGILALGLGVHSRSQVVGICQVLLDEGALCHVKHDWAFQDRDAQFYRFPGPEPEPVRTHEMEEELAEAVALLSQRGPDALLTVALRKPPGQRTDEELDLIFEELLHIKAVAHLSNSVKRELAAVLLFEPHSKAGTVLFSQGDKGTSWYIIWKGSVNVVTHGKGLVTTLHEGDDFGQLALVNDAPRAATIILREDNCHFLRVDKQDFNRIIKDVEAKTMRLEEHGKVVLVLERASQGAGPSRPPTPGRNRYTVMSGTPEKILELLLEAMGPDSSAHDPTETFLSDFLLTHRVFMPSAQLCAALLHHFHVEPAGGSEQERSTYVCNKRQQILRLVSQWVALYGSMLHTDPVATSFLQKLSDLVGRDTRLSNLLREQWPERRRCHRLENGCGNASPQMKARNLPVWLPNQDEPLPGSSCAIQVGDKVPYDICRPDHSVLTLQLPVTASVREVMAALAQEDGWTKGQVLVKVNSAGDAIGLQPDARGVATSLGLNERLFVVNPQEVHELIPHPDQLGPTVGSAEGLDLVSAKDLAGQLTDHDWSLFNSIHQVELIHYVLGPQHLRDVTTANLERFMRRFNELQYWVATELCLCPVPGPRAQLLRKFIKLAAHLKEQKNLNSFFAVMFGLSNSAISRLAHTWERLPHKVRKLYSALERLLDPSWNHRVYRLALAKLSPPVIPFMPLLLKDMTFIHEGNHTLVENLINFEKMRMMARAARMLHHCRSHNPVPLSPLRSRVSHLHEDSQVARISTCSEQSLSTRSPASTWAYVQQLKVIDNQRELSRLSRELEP
Chain of Cytochrome P450 2D6 (Homo sapiens) (P10635 whole entry, looked up): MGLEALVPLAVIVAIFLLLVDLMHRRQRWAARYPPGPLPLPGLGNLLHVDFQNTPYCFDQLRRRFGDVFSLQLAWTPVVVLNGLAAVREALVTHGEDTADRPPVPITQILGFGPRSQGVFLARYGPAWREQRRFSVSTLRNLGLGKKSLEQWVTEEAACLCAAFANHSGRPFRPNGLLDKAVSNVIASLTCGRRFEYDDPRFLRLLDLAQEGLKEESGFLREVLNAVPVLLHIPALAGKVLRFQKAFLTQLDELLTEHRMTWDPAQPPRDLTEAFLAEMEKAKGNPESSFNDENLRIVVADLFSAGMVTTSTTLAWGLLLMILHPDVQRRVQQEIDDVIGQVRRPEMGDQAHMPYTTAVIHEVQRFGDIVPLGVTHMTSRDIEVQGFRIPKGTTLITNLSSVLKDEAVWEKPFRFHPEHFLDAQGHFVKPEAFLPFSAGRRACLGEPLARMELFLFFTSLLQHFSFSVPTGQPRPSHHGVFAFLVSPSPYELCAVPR
Chain of N-terminal Xaa-Pro-Lys N-methyltransferase 1 (Homo sapiens) (Q9BV86 whole entry, looked up): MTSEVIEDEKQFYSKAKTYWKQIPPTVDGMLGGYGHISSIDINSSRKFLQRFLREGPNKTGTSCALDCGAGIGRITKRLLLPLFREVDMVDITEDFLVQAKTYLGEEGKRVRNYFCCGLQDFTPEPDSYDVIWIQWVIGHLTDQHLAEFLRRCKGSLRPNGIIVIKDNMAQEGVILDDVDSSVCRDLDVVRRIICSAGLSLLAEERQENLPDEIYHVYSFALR
Chain of Cytochrome P450 3A4 (Homo sapiens) (P08684 whole entry, looked up): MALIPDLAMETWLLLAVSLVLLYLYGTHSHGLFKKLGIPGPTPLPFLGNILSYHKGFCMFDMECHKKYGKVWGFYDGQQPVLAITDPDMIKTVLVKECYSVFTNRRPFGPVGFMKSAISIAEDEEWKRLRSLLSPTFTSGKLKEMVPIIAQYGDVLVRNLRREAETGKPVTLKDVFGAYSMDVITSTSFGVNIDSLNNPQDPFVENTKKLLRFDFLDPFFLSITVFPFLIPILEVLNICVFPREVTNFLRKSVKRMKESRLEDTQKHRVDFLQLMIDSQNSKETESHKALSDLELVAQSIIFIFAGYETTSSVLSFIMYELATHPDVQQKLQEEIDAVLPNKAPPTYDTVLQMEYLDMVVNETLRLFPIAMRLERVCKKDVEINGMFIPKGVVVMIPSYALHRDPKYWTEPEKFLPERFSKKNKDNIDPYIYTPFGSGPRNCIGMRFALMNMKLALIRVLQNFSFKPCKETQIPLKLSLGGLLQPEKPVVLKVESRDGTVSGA

CCC1C(=O)OCC1Cc1cncn1C (centres undefined)
Potency [1]: inactive
Potency [2]: inactive
Potency [3]: inactive
outcome [4]: inactive

CN1CC(=O)N/C1=N/C(=O)Nc1cccc(Cl)c1
Potency [1]: inactive
Potency [2]: inactive
Potency [5]: inactive

CCCCCCCC/C=C\CCCCCCCC(=O)NCCO
max response [6]: 21.6%

CCCN(CC1CC1)c1nc(C)nc(Nc2c(Cl)cc(Cl)cc2Cl)c1Cl
max response [6]: 17.8%

CO/N=C(\C(=O)N[C@@H]1C(=O)N2C(C(=O)O)=C(COC(C)=O)CS[C@H]12)c1csc(N)n1
Potency [3]: inactive

Cn1cc(C2=C(c3ccc(Cl)cc3Cl)C(=O)NC2=O)c2ccccc21
Potency [5]: 6.51 µM (active)
Potency [7]: inactive

N#C/C(=C\c1ccc(O)c(O)c1)C(=O)c1ccc(O)c(O)c1
Potency [7]: 0.794 µM (active)
activation [8]: 1.63% [at 17.1 µM, percent relative to cAMP agonist control]

Oc1cc2c(cc1O)CN(C(=S)NCCc1ccc(Cl)cc1)CCC2
Potency [8]: inactive

O=C(O)[C@@H]1C[C@@H](C(=O)O)N1
Potency [9]: inactive
Potency [10]: inactive
Potency [11]: inactive

CCN1/C(=C/C(C)=O)Sc2ccc(OC)cc21
Potency [9]: inactive
Potency [10]: inactive
outcome [12]: inactive
Potency [13]: inactive
Potency [14]: inactive

CC(=O)SCC[N+](C)(C)C
Potency [9]: inactive
Potency [10]: inactive
outcome [12]: inactive
Potency [11]: inactive
Potency [13]: inactive

Oc1ccc(C2CNCc3sccc32)cc1O (centres undefined)
Potency [9]: inactive
Potency [10]: inactive
outcome [12]: inactive
Potency [11]: inactive
Potency [13]: inactive

C[C@@H](CN1CCC(Cc2ccccc2)CC1)[C@@H](O)c1ccc(O)cc1
Potency [9]: inactive
Potency [10]: inactive
outcome [12]: inactive
Potency [11]: inactive
Potency [13]: inactive

Nc1nc(Nc2ccccc2)nc2c1ncn2[C@@H]1O[C@H](CO)[C@@H](O)[C@H]1O
Potency [9]: inactive
Potency [10]: inactive
outcome [12]: inactive
Potency [13]: inactive

CNC(=O)[C@H]1O[C@@H](n2cnc3c(NCc4ccc(N)cc4)ncnc32)[C@H](O)[C@@H]1O
Potency [9]: inactive
Potency [10]: inactive
outcome [12]: inactive
Potency [11]: inactive
Potency [13]: inactive

COc1ccc(/C=C/C(=O)Nc2ccccc2C(=O)O)cc1OC
Potency [9]: inactive
Potency [10]: inactive
Potency [15]: 39.8 µM (active)
Potency [14]: inactive
Potency [5]: inactive

O=C(c1ccc(OCCCc2cnc[nH]2)cc1)C1CC1
Potency [9]: inactive
Potency [10]: inactive
outcome [12]: inactive
Potency [13]: inactive

O=C1NC(=O)/C(=C/c2ccc(-c3ccc(F)cc3O)o2)S1
Potency [9]: inactive
Potency [10]: inactive
outcome [12]: inactive
Potency [11]: inactive
Potency [13]: inactive
Potency [16]: 34.5 µM (active)
Potency [14]: 14.8 µM (active)
Potency [5]: 10.5 µM (active)
Potency [7]: 55.9 µM (active)
Potency [17]: inactive
Potency [8]: inactive

Cc1cc(NC2CCCCC2)nc(-n2nc(C)cc2C)n1
Potency [9]: inactive
Potency [10]: inactive
outcome [12]: inactive
Potency [11]: inactive
Potency [13]: inactive

OC[C@H]1O[C@@H](n2cnc3c(NC4CCCC4)ncnc32)[C@H](O)[C@@H]1O
Potency [9]: inactive
Potency [10]: inactive
outcome [12]: inactive
Potency [13]: inactive

C=CC(C)=C[C@@]1(C)SC(=O)C(C)=C1O
Potency [9]: inactive
Potency [10]: inactive
outcome [12]: inactive
Potency [13]: inactive

CN(C)CCCO[C@@H]1[C@H]2OC(C)(C)O[C@H]2O[C@@H]1[C@H](O)CO
Potency [9]: inactive
Potency [10]: inactive
Potency [11]: inactive

Oc1cc(O)cc(/C=C/c2ccc(O)c(O)c2)c1
Potency [9]: inactive
Potency [10]: 3.16 µM (active)
Potency [15]: inactive
Potency [13]: 22.4 µM (active)
Potency [14]: 6.51 µM (active)
Potency [5]: 7.31 µM (active)

S=C(S)OC1CC2CC1C1CCCC21 (centres undefined)
Potency [9]: inactive
Potency [10]: inactive
outcome [12]: inactive
Potency [11]: inactive
Potency [13]: inactive

Cc1ccc(C(=O)O[C@H](C(=O)O)[C@@H](OC(=O)c2ccc(C)cc2)C(=O)O)cc1 (tested in a mixture with another compound)
Potency [9]: inactive
Potency [10]: inactive
Potency [15]: inactive

CN=c1nc(-c2ccccc2)n(-c2ccccc2)s1
Potency [9]: inactive
Potency [10]: inactive
outcome [12]: inactive
Potency [11]: inactive
Potency [16]: 0.851 µM (active)

COC1=C(OC)C(=O)c2ccccc2C1=O
Potency [9]: 50.1 µM (active)
Potency [10]: inactive
outcome [12]: inactive
Potency [13]: inactive

CCCCCC(O)c1cccc(OCc2ccc3ccccc3n2)c1 (centres undefined)
Potency [9]: inactive
Potency [10]: inactive
Potency [11]: inactive

CCCCCCCCCCCCCCCCCCNC(=O)OCC(COP(=O)([O-])OCC[n+]1ccsc1)OC (centres undefined)
Potency [9]: inactive
Potency [10]: inactive
Potency [11]: inactive

C[N+](C)(CCCCCC[N+](C)(C)CCCN1C(=O)c2cccc3cccc(c23)C1=O)CCCN1C(=O)c2cccc3cccc(c23)C1=O
Potency [9]: 1.41 µM (active)
Potency [10]: inactive
Potency [11]: inactive

Nc1ncnc2c1ncn2[C@@H]1O[C@H](COP(=O)(O)CP(=O)(O)OP(=O)(O)O)[C@@H](O)[C@H]1O
Potency [9]: inactive
Potency [10]: inactive
outcome [12]: inactive
Potency [13]: inactive
